KB-V1 MDR tox: KB-V1 MDR subline cytotoxicity | KB-V1 MDR cells viability, CellTiter-Glo, 72 h | Potency, µM (series often up to 46.1 µM), actives largely listed as cytotoxic | 400,000 compounds, 3.4% hits | AID 1347076; also: nearly all actives have a fitted effect of over 60% in size
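Cytotoxicity toward P-gp-expressing KB-V1 cells was determined as loss of CellTiter-Glo luminescence after 72 h at 37 degrees C. Compounds were tested in quantitative HTS format across a concentration range, with curves fitted to normalized data.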
MCF10A rerep: inducers of DNA re-replication in MCF 10A breast cells; MCF 10A DNA re-replication, Hoechst nuclear intensity, 48 h; Potency, µM (top dose mostly 46.1 µM), actives largely listed as activators; 350,000 compounds, 2.9% hits; also: nearly all actives have a fitted effect of over 50% in size
SW480 rerep: induces DNA re-replication in SW480 colon adenocarcinoma cells. 340,000 compounds, 1.8% hits. Potency, µM (highest dose often 46.1 µM), most hits filed as activators. SW480 DNA re-replication, Hoechst DNA content imaging, 48 h; also: nearly all actives have a fitted effect of over 55% in size
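Cells (250 per well) received 23 nL compound or DMSO by pin tool and were kept 48 hr at 37 C, 5% CO2. Nuclei were then stained with Hoechst for 40 min and scanned for DNA content.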
S-ASM inh: inhibitors of human secretory acid sphingomyelinase; placental ASM, HMU-PC fluorogenic substrate, 60 min; Potency, µM (highest dose often 57.5 µM), usual class: inhibitors; 340,000 compounds, 0.006% hits; AID 504937
Target sequence (P17405 47-631 limits assumed): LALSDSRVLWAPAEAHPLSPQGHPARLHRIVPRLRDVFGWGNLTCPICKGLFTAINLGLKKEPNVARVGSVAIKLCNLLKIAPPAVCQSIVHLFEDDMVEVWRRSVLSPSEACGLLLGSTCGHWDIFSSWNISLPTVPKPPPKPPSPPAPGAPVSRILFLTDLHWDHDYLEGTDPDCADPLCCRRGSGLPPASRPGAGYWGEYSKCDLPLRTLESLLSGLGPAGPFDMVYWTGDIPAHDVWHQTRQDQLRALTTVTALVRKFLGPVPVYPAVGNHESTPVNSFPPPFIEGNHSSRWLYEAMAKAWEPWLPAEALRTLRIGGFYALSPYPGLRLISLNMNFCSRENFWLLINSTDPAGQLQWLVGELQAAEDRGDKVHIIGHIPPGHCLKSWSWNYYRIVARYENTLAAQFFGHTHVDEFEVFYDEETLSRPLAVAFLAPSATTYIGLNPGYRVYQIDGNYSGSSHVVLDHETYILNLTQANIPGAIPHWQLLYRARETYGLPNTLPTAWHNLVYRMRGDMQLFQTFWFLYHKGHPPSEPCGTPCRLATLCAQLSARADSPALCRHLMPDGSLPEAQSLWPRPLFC
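Human placenta-derived ASM preincubated with compound 10 min at room temperature, then reacted with 9 uM (final) fluorogenic HMU-PC substrate for 60 min at 37 C. Stop solution raises pH to 10; fluorescence read at Ex 386/Em 447 nm.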
KB-3-1 tox: kills parental KB-3-1 adenocarcinoma cells; KB-3-1 viability, CellTiter-Glo ATP luminescence, 72 h; Potency, µM (titrated, usually from 46.1 µM), hits mostly cytotoxic; 400,000 compounds, 1.4% hits; also: nearly all actives have a fitted effect of over 60% in size
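Using CellTiter-Glo luminescence, growth of non-resistant KB-3-1 adenocarcinoma cells is assessed 72 h after pin-tool compound addition at 37 °C. Normalized responses across the concentration series yield fitted curves.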
Giardia killer: Giardia lamblia killing; Giardia lamblia trophozoite viability; activity change, % at 7.66 µM, hits read low; 340,000 compounds, 0.15% hits; AID 540267; in the data active = activity change below about -80%; inconclusive = between about -30% and that limit;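 also: parasites exposed to compound for two days anaerobically before the ATP read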
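Giardia trophozoites, 100 cells per well, were exposed to compounds for 48 hrs at 37 deg C under anaerobic conditions; viability was then read as ATP content by bioluminescence after 15-30 min at room temperature.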
Numbers stand for hits; . = inactive; ? = inconclusive; / = no result given; ! = not active in a repeat; [ ] = remark or other dose. An excerpt weighted towards active compounds, which were near 6.9% of everything screened. Unless noted, calls follow the shape of the dose curve; as a rule, active = well fitted curve in the direction sought with a large enough effect; inconclusive = small, poorly fitted or top-dose-only effect, or another doubt; inactive = no such curve, though single readings can be large; an effect the other way counts as inactive or inconclusive.

SMILES | KB-V1 MDR tox | MCF10A rerep | SW480 rerep | S-ASM inh | KB-3-1 tox | Giardia killer
O=C1C(I)=CC(=C(c2cc(I)c(O)c(I)c2)c2ccccc2C(=O)O)C=C1I | / | ? | . | / | / | /
COCCCn1c(N)c(C(=O)Nc2sc3c(c2C(=O)OC)CCCC3)c2nc3ccccc3nc21 | . | . | . | ? | . | .
C/C(CC(c1ccccc1)c1c(O)c2ccccc2oc1=O)=N\NC(N)=S (stereo not given) | ? | . | 16µM | . | . | .
COc1cc(CC2C(=O)N(C)C(=O)N(C)C2=O)ccc1OCc1ccccc1 | ? | 5.2µM | ? | . | . | .
ClC1=C(Cl)C(Cl)=C(Cl)C1=C/C=C/c1ccccc1 | 4.1µM | 3.7µM | ? | . | 4.6µM | .
Cc1cccc(N=Cc2c(O)n(-c3ccccc3C)c(=O)[nH]c2=O)c1 | . | ? | . | . | . | .
O=C(COc1ccccc1)N1CCN(C/C=C/c2ccccc2)CC1 | 16µM | . | . | . | . | .
CCC(C)NC(=O)c1c(N)n(CC2CCCO2)c2nc3ccccc3nc12 (stereo not given) | ? | ? | 18µM | . | . | .
CC(=O)c1cn(Cc2ccc(C#N)cc2)c2ccccc12 | . | . | 7.3µM | . | . | .
CCOc1ccc(N2C(=O)/C(=C/c3ccco3)C(=O)NC2=S)cc1 | . | . | ? | ? | . | .
O=C(Nc1ccc(Br)cc1)c1cc(Br)cc(Br)c1O | / | ? | . | / | / | /
COc1ccc(OCC(=O)N2CCN(Cc3c[nH]c4ccccc34)CC2)cc1 | 16µM | . | . | . | . | .
CN1C[C@H](C(=O)N[C@]2(C)O[C@@]3(O)C4CCCN4C(=O)[C@H](Cc4ccccc4)N3C2=O)C[C@@H]2c3cccc4[nH]cc(c34)C[C@H]21 (stereo not given in full) | / | . | .[4.21 µM] | / | / | /
Cc1ccccc1-n1c(O)c(/C=C2/C(c3ccccc3)=Nc3ccccc32)c(=O)[nH]c1=O | 1.5µM | 5.2µM | / | . | 2.1µM | .
Nc1nc(F)nc2c1ncn2[C@@H]1O[C@H](CO)[C@@H](O)[C@H]1O | 1.5µM | 4.1µM! | ? | . | 1.2µM | .
COc1ccc(-n2c(/C=C\c3ccccc3F)nc3ccccc3c2=O)c(OC)c1 | . | / | / | / | . | /
CNC(=O)Oc1ccc(-c2cn3cc(Cl)ccc3n2)cc1 | ? | ? | . | . | . | -86
CCOC(=O)[C@]12Cc3cc(Cl)ccc3[C@H]1N(Cc1ccccc1)C(=O)c1cc(OC)ccc12 | 7.3µM | / | / | / | 2.6µM | /
O=C1CCCc2c1nc(-c1ccccc1)n2O | . | . | . | . | . | .
CN1C(=O)C(O)N=C(c2ccccc2)c2cc(Cl)ccc21 (stereo not given) | / | . | . | / | / | /
CCN1CCN(c2ccc(NC(C)=O)cc2Cl)CC1 | . | ? | . | . | . | .
CCCCCCn1c(=O)c(C(=O)Nc2nc(CC(=O)OCC)cs2)c(O)c2ccccc21 | 2.1µM | ? | . | . | ? | .
COc1ccc(S(=O)(=O)N(C)C[C@H]2Oc3c(NC(=O)NC4CCCCC4)cccc3C(=O)N([C@H](C)CO)C[C@@H]2C)cc1 | . | . | ? | . | . | .
CCOC(=O)[C@]12Cc3cc(Cl)ccc3[C@H]1N(C(C)C)C(=O)c1ccccc12 | 5.2µM | / | / | / | 2.6µM | /
COc1ccc(C(=O)CC(c2ccc(OC)c(OC)c2)c2c(O)c3ccccc3oc2=O)cc1OC (stereo not given) | . | / | / | / | . | /
SMILES | KB-V1 MDR tox | MCF10A rerep | SW480 rerep | S-ASM inh | KB-3-1 tox | Giardia killer
Cc1cccc(-n2c(O)c(/C=C/C=Nc3ccccc3)c(=O)[nH]c2=O)c1 | . | . | ? | . | . | .
CCCCN1C(=O)/C(=C/C=C/c2ccco2)C(=O)NC1=S | . | . | . | . | . | .
Cc1nn(-c2nccs2)c2c1C(=O)CC(C)(C)C2Br (stereo not given) | . | ? | ? | . | . | .
CCC(CO)Nc1ccc([N+](=O)[O-])c2cccnc12 (stereo not given) | 18.4µM | . | . | . | ? | .
Cc1ccccc1-n1c(O)c(/C=C/C=Nc2ccccc2)c(=O)[nH]c1=O | . | . | . | . | . | .
COC1CCC(OC2CC(C3(C)CCC4(CC(O)C(C)C(C(C)/C=C(\C)C(=O)C(C)CC(C)C(=O)O)O4)O3)OC3(OC(C4OC(O)(CO)C(C)CC4C)CC3C)C2C)OC1C (stereo not given) | . | 1.5µM | ? | . | ? | .
O=C(Nc1ccc(Br)cc1C(=O)c1ccccc1)c1ccccc1 | . | / | / | / | . | /
CN1C[C@H](C(=O)N[C@]2(C)O[C@@]3(O)[C@@H]4CCCN4C(=O)[C@H](Cc4ccccc4)N3C2=O)CC2c3cccc4[nH]cc(c34)C[C@H]21 (stereo not given in full) | . | ? | 0.35µM! | . | . | .
CCOC(=O)CN1C(=O)N[C@@H](c2cccc(C(F)(F)F)c2)C(C(C)=O)=C1C | . | ? | . | . | . | .
CC(C)c1ccc(OCC(=O)N2CCN(CCc3ccncc3)CC2)cc1 | . | / | / | / | . | /
[S]=[Sb][S][Sb]=[S] | / | . | . | / | / | /
Oc1ccc2c3c1OC1c4oc5ccccc5c4C[C@@]4(O)[C@@H](C2)N(CC2CC2)CC[C@]314 (stereo not given in full) | ? | . | 0.92µM | . | . | .
C[n+]1c(-c2ccccc2)c2cc(N)ccc2c2ccc(N)cc21 | . | . | . | . | 2.9µM | .
CCCCn1c(O)c(C=NCCCn2ccnc2)c(=O)[nH]c1=O | . | . | . | . | . | .
CC[C@H]1CN2CCc3cc(OC)c(OC)cc3[C@H]2C[C@@H]1C[C@@H]1NCCc2cc(OC)c(OC)cc21 | / | . | ? | / | / | /
O=C(Nc1ccc(Cl)cc1)Nc1ccc(Cl)c(Cl)c1 | 20.6µM! | ? | ? | . | ? | .
Cc1ccc(N2C(=O)NC(=O)/C(=C/c3ccoc3)C2=O)cc1 | . | . | . | . | ? | .
O=C1CCCCC1 | . | . | . | . | . | .
N[C@H]1C[C@H]1c1ccccc1 | / | . | . | / | / | /
COc1cc(/C=C2\C(=O)NC(=O)N(c3ccccc3)C2=O)cc(OC)c1OC | . | . | . | . | . | .
c1ccc2c(CN3CCOCC3)c[nH]c2c1 | . | . | . | . | . | .
COC(=O)C1=C(c2cccc(OCc3ccccc3)c2)C[C@@H]2CC[C@H]1N2C(=O)NCc1ccc2[nH]ccc2c1 | . | 5.2µM | . | . | ? | .
Cc1ccccc1NC(=O)CCl | . | . | . | . | 21µM | .
COCCNC(=O)c1c(NC(=O)c2ccco2)n(Cc2ccccc2)c2nc3ccccc3nc12 | . | ? | 2.6µM | . | . | .
CCOC(=O)[C@]12Cc3cc4ccccc4cc3[C@H]1N(Cc1ccccc1)C(=O)c1cc(OC)ccc12 | 16µM | / | / | / | 5.8µM | /
CC(C)(C)c1ccc(C(=O)NC(=S)Nn2cnnc2)cc1 | . | ? | . | . | . | .
Cc1cccc(C2=NCC(=O)N(CC(=O)NCc3ccco3)c3sc4c(c32)CCCC4)c1 | 23µM | . | . | . | . | .

Screens deposited in PubChem BioAssay by National Center for Advancing Translational Sciences (NCATS).
